# Values joined by “and” are separate entries in the source; they are usually repeats but may differ in a detail not shown here. Equal values may be shown once. Results filed as inconclusive are left out. Where a structure was tested more than once in an assay, its records may differ in their call. Active and inactive are the calls of the source. The calls were made as follows, unless noted: active = hit-call score of the fitted dose curve at least 0.9, where 1 is the maximum; inactive = score below 0.9.
# Experiments:
# [1] = CCTE_Shafer_MEA_acute_AB: CCTE's Alamar Blue Assay for Cytotoxicity in the Neural Acute Assay, Shafer Lab (AID 2284069; active = hit-call score of the fitted dose curve at least 0.9, where 1 is the maximum;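 also: active compounds lower the viability signal compared with DMSO wells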)
# In short: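 Cytotoxicity endpoint for acute MEA exposures of primary rat cortical neurons on day 13 or 15. Resazurin reduction is read fluorescently at 544/590 nm, with DMSO as the negative-control baseline.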
# [2] = CCTE_Shafer_MEA_acute_LDH: CCTE's Lactate Dehydrogenase Assay for Cytotoxicity in the Neural Acute Assay, Shafer Lab (AID 2284086; active = hit-call score of the fitted dose curve at least 0.9, where 1 is the maximum;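 also: active means LDH release rises above DMSO vehicle level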)
# In short: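 Primary rat cortical neurons on 48-well MEA plates, treated on day 13 or 15 post-plating. After the 40-min recording with compound, medium LDH release was read by absorbance at 490 nm. Gain of signal was fitted against DMSO negative control.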
# DIO3 (gene 1735) = assay: CCTE_GLTED_hDIO3: CCTE's human Deiodinase 3 (DIO3) Inhibition Assay, Great Lakes Toxicology and Ecology Division (GLTED) Lab (AID 2284055; active = hit-call score of the fitted dose curve at least 0.9, where 1 is the maximum;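 as to AC50: potency is for inhibition seen as loss of released iodide signal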)
# In short: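 Cell-free assay with human DIO3 enzyme produced by adenovirus expression; enzyme incubated with test chemical for 3 hours. Liberated iodide then measured by Sandell-Kolthoff absorbance; loss of signal versus DMSO baseline indicates inhibition, run in triplicate.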
# [3] = CCTE_Shafer_MEA_dev_per_network_spike_spike_percent: CCTE's Neural Network Formation Assay for Percent of Spikes in a Network Spike, Shafer Lab (AID 2284054)
# In short: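 Primary rat cortical neurons on 16-electrode MEA wells (PEI-coated, laminin at plating), exposed from day 0 with renewal at DIV 5 and 9; spikes within 0.05 s of network-spike peaks over total spikes, AUC across days 5, 7, 9, 12.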
# [4] = CCTE_Shafer_MEA_dev_LDH: CCTE's Lactate Dehydrogenase Assay for Cytotoxicity in the Neural Network Formation Assay, Shafer Lab (AID 2284068; active = hit-call score of the fitted dose curve at least 0.9, where 1 is the maximum;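 also: exposure for twelve days from plating with re-dosing on DIV 5 and 9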)
# In short: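 Developing rat cortical networks on MEA plates are exposed to compound for 12 days from plating. LDH activity is measured spectrophotometrically, with DMSO as baseline.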
# [5] = CCTE_Shafer_MEA_dev_AB: CCTE's Alamar Blue Assay for Cytotoxicity in the Neural Network Formation Assay, Shafer Lab (AID 2284083; active = hit-call score of the fitted dose curve at least 0.9, where 1 is the maximum;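 also: resazurin reduction fluorescence as viability of cultured neurons; twelve days of exposure from plating with re-dosing on DIV 5 and 9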)
# In short: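 Cytotoxicity companion to the developmental MEA: primary rat cortical neurons, 12-day exposure starting day 0, compound refreshed DIV 5 and 9; resazurin fluorescence, fitted against DMSO vehicle.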
# [6] = CCTE_Shafer_MEA_dev_mutual_information_norm: CCTE's Neural Network Formation Assay for Mutual Information Normalization, Shafer Lab (AID 2284091);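 as to AC50: mutual information between electrodes summarised as area under curve across four recording days; potency is for a decrease in mutual information relative to DMSO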
# In short: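 Rat cortical cultures, 48-well MEA, continuous exposure DIV 0–12 with full media/compound change DIV 5 and 9. Readout: inter-electrode mutual information, AxIS adaptive spike detection; AUC across DIV 5/7/9/12 recordings; DMSO baseline, negative fitting direction.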
# [7] = CCTE_Shafer_MEA_dev_correlation_coefficient_mean: CCTE's Neural Network Formation Assay for Mean Correlation Coefficient, Shafer Lab (AID 2284093);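 as to AC50: well mean pairwise spike train correlation integrated as AUC over recording days 5 to 12; potency fitted for loss of correlation relative to DMSO vehicle wells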
# In short: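 Extracellular firing from rat cortical networks on 48-well MEAs, DMSO-referenced, negative fitting direction. Compound present from plating to DIV12; mean pairwise correlation per well integrated over DIV5–12 recordings by trapezoidal AUC.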
# [8] = UKN2_HCS_IMR90_neural_migration: University of Konstanz (UKN) Leist Lab Neural Crest Cell Migration Assay in human induced IMR90 Pluripotent Stem Cells (UKN2) (AID 2284204); conditions: actives raise or lower the signal
# In short: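 iPSC-derived IMR90 neural crest cells on PLO/laminin/fibronectin were seeded around silicone stoppers; after stopper removal, migration in N2-S medium with EGF and FGF ran 24 h before 24 h chemical exposure. Calcein-AM/Hoechst high-content imaging; bidirectional fit versus DMSO.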
# [9] = IUF_NPC1b_proliferation_BrdU_72hr: Leibniz Research Institute for Environmental Medicine (IUF) 72-hour Neural Progenitor Cell Bromodeoxyuridine (BrdU) Proliferation Assay (NPC1b) (AID 2284207)
# In short: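 hNPC spheres (primary, GW 16-19 fetal cortex), single sphere/well, EGF+FGF medium; 72 h compound, no renewal; BrdU pulse last 16 h; luminescent ELISA; activity vs DMSO baseline; growth-factor withdrawal as positive control.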
# [10] = IUF_NPC1a_proliferation_area_72hr: Leibniz Research Institute for Environmental Medicine (IUF) 72-hour Neural Progenitor Cell Proliferation Area Assay (NPC1a) (AID 2284208)
# In short: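 Measured in 3D suspension: each well held one primary hNPC sphere grown with EGF and FGF at pH 7.2-7.6. Compound stayed on for 72 h, then area was imaged; spheres lacking growth factors defined reduced proliferation.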
# [11] = IUF_NPC1_viability_72hr: Viability Assessment at 72 hours in the Leibniz Research Institute for Environmental Medicine (IUF) Neural Progenitor Cell Proliferation Assay (NPC1) (AID 2284209)
# In short: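 Human fetal-cortex neural progenitor spheres (0.25–0.35 mm, one per well) grown in EGF/FGF proliferation medium at 37C, pH 7.2-7.6, exposed 72 h without renewal; viability read as alamar blue resazurin-to-resorufin fluorescence relative to DMSO.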
# [12] = CCTE_Mundy_HCI_Cortical_Synap_Neur_Matur_NeuriteSpotCountPerNeuriteLength: CCTE's Synaptogenesis and Neurite Maturation Assay in rat cortical cells for Neurite Spot Count per Neurite Length, Mundy Lab (AID 2284210)
# In short: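 Rat primary cortical cultures, glia arrested with AraC at DIV 5, were dosed with media change at DIV 7 and fixed at DIV 12. Synaptophysin puncta per MAP2-labelled neurite length were quantified by high-content imaging versus DMSO.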
# [13] = CCTE_Mundy_HCI_Cortical_NOG_NeuriteCount: CCTE's Neurite Outgrowth Assay in rat cortical cells for Neurite Count, Mundy Lab (AID 2284212);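 also: cells fixed about two days after chemical exposure began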
# In short: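 Neurite number per cell from high-content imaging of betaIII-tubulin immunostaining, with Hoechst nuclear counterstain.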
# [14] = CCTE_Mundy_HCI_Cortical_Synap_Neur_Matur_NeuriteLength: CCTE's Synaptogenesis and Neurite Maturation Assay in rat cortical cells for Neurite Length, Mundy Lab (AID 2284214)
# In short: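 Rat primary cortical cells were plated, treated with AraC at DIV 5 to arrest glial growth, then chemical-dosed with media change at DIV 7 through DIV 12. Fixed cells stained for MAP2, synaptophysin and Hoechst; neurite length quantified by high-content imaging.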
# [15] = CCTE_Mundy_HCI_Cortical_Synap_Neur_Matur_NeuriteSpotCountPerNeuron: CCTE's Synaptogenesis and Neurite Maturation Assay in rat cortical cells for Neurite Spot Count per Neuron Count, Mundy Lab (AID 2284215)
# In short: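 Developing rat cortical neurons, with glia suppressed by AraC, are exposed to chemicals from DIV 7 to DIV 12. Automated fluorescence imaging of MAP2-labelled neurites and synaptophysin puncta yields a count per neuron, normalised against DMSO wells.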
# [16] = UKN5_HCS_SBAD2_cell_viability: Viability Assessment in the University of Konstanz (UKN) Leist Lab Neurite Outgrowth Assay in human iPSC-derived immature Dorsal Root Ganglia Neurons (UKN5) (AID 2284056)
# In short: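 iPSC-derived immature peripheral neurons (SBAD2) seeded on Matrigel with CHIR99021, SU5402 and DAPT, dosed 1 h later for 24 h. Viability from Hoechst H-33342 and calcein-AM live staining, high-content imaging; bidirectional fit versus DMSO.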
# [17] = UKN5_HCS_SBAD2_neurite_outgrowth: University of Konstanz (UKN) Leist Lab Neurite Outgrowth Assay in human iPSC-derived immature Dorsal Root Ganglia Neurons (UKN5) (AID 2284070); conditions: actives raise or lower the signal
# In short: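 Human iPSC-derived immature DRG neurons (SBAD2) on Matrigel with CHIR99021 (1.5 uM), SU5402 (5 uM), DAPT (5 uM); compounds added 1 h post-seeding for 24 h. Calcein-AM neurite area imaged; bidirectional fit vs DMSO.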
# [18] = UKN4_HCS_LUHMES_neurite_outgrowth: University of Konstanz (UKN) Leist Lab Neurite Outgrowth Assay in human LUHMES cells (UKN4) (AID 2284206); conditions: actives raise or lower the signal
# In short: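 LUHMES neuronal precursors differentiated 2 days, replated without cAMP/GDNF, then exposed to chemicals for 24 h. Neurite area imaged by high-content microscopy after calcein-AM staining; Hoechst H-33342 marks viability. Bidirectional fit versus DMSO.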
smiles,measurement,setting,value
CCCN(CCC)c1c([N+](=O)[O-])cc(C(F)(F)F)cc1[N+](=O)[O-],outcome,[1],inactive
same,outcome,[2],inactive
Oc1ccc(Cl)cc1Cc1ccccc1,AC50,DIO3 (gene 1735),158 µM (active)
same,outcome,[1],inactive
same,outcome,[2],inactive
Oc1cc(Cl)ccc1Oc1ccc(Cl)cc1Cl,AC50,[3],9.46 µM (active)
same,AC50,DIO3 (gene 1735),85.5 µM (active)
same,AC50,[4],6.58 µM (active)
same,outcome,[1],inactive
same,AC50,[5],14.2 µM (active)
same,outcome,[2],inactive
same,AC50,[6],8.5 µM (active)
same,AC50,[7],9.23 µM (active)
CC[C@H](C)[C@H]1O[C@]2(C=C[C@@H]1C)C[C@@H]1C[C@@H](C/C=C(\C)[C@@H](O[C@H]3C[C@H](OC)[C@@H](O[C@H]4C[C@H](OC)[C@@H](O)[C@H](C)O4)[C@H](C)O3)[C@@H](C)/C=C/C=C3\CO[C@@H]4[C@H](O)C(C)=C[C@@H](C(=O)O1)[C@]34O)O2 (tested in a mixture with another compound),AC50,[3],0.259 µM (active)
same,outcome,[3],inactive
same,AC50,[4],522 nM (active) and 0.537 nM (active)
same,AC50,[5],7.85 µM (active)
same,outcome,[5],inactive
same,outcome,[2],inactive
same,AC50,[6],2.68 nM (active) and 0.647 nM (active)
same,AC50,[7],89.5 nM (active) and 4.11 nM (active)
same,AC50,[8],3.78 µM (active)
same,AC50,[9],8.2 µM (active)
same,AC50,[10],5.05 µM (active)
same,outcome,[11],inactive
same,AC50,[12],2.51 µM (active)
same,AC50,[13],8.88 µM (active)
same,AC50,[14],1.08 µM (active)
same,AC50,[15],1.19 µM (active)
O=S(=O)(O)C(F)(F)C(F)(F)C(F)(F)C(F)(F)C(F)(F)C(F)(F)C(F)(F)C(F)(F)F,outcome,[3],inactive
same,outcome,DIO3 (gene 1735),inactive
same,AC50,[16],770 µM (active)
same,AC50,[4],16.4 µM (active)
same,outcome,[4],inactive
same,outcome,[1],inactive
same,AC50,[17],752 µM (active)
same,AC50,[5],50 µM (active)
same,AC50,[6],25 µM (active)
same,outcome,[6],inactive
same,AC50,[7],68.6 µM (active)
same,outcome,[7],inactive
same,AC50,[8],114 µM (active)
same,outcome,[8],inactive
same,AC50,[18],19.1 µM (active)
same,AC50,[9],12.6 µM (active)
same,outcome,[9],inactive
same,outcome,[10],inactive
same,outcome,[11],inactive
same,outcome,[12],inactive
same,outcome,[13],inactive
same,outcome,[14],inactive
same,outcome,[15],inactive
N#CN,outcome,[1],inactive
same,outcome,[2],inactive
CCCN(CCOc1c(Cl)cc(Cl)cc1Cl)C(=O)n1ccnc1,outcome,[1],inactive
same,outcome,[2],inactive
O=[N+]([O-])/N=C1\NCCN1Cc1ccc(Cl)nc1,outcome,[3],inactive
same,outcome,[16],inactive
same,outcome,[4],inactive
same,outcome,[17],inactive
same,outcome,[6],inactive
same,outcome,[7],inactive
same,outcome,[8],inactive
same,outcome,[18],inactive
same,outcome,[9],inactive
same,outcome,[10],inactive
same,outcome,[11],inactive
same,outcome,[12],inactive
same,outcome,[13],inactive
same,outcome,[14],inactive
same,outcome,[15],inactive

# From PubChem BioAssay (EPA / NIEHS)
